# Experimental data: PubChem BioAssay (NCI)
# The panel holds about 83,000 compounds, 20% with a hit somewhere; the sample as a whole holds those more often.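 Method: cells in 96-well plates; compound added at one concentration; 48 h incubation; percent growth measured; values under 10 scored active.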 Active and inactive are the calls of the source.
# Tested on: KM12 colon
# Test: NCI-60 one-dose screen, 48 h (100 = growth as untreated, 0 = no growth, -100 = all killed)
# Settings: 10 µM
# Procedure: Growth inhibition of the KM12 human tumor cell line is measured as a screen for anti-cancer activity. Cells are grown in 96 well plates and exposed to the test compound for 48 hours. Compounds are tested at a single concentration, which is 10^-5 M for most compounds. The reported endpoint is percent growth (GI% or GIPRCNT), where numbers from 0 - 100% represent growth inhibition, and numbers from -100% - 0 represent cell death. For example, a value of 40 represents 60% growth inhibition. A value of 0 means no net growth occurred over the course of the experiment. A value of -40 indicates 40% of cells at the beginning of the experiment died by the end of the experiment. A value of -100 means all cells are dead at the end of the experiment.
# NCI-60 Human Tumor Cell Lines Screen was performed using the standard one-dose NCI protocol, which is described in more detail at https://dtp.cancer.gov/discovery_development/nci-60/default.htm.
# Compounds with GIPRCNT values below 10 were considered active. Activity score was based on GIPRCNT using the following formula: […]
# Score is 0 for GIPRCNT values of 100 or above, 50 for GIPRCNT values of 0, and 100 for GIPRCNT values of -100.
row,SMILES,growth
1,Cc1ccc(NCCN(C)CC(C)O)c2c(=O)c3ccccc3sc12 (stereo not given),44.9% (inactive)
2,Cc1cc(=O)n2nnc3cc(C(F)(F)F)ccc3n12,105% (inactive)
3,CN(C)c1ncnc2c1nnn2C1OC(CO)C(O)C1O (stereo not given),13.7% (inactive)
4,CCOC(=O)C1C(C(=O)OCC)C2C(=O)C3C(C(=O)OCC)C(C(=O)OCC)C3C(=O)C12 (stereo not given),109% (inactive)
5,C=C(C)[C@@H]1CC[C@]2(COCCC#N)CC[C@]3(C)[C@H](CC[C@@H]4[C@@]5(C)Cc6c([nH]c7ccccc67)C(C)(C)[C@@H]5CC[C@]43C)[C@@H]12,95.8% (inactive)
6,O=C(Nc1ccccc1)Nc1ncnc2c1ncn2-c1ccccc1,87.4% (inactive)
7,Cc1c2cnccc2c(C)c2c1c1cc(O)ccc1n2C(C)C,3.74% (active)
8,O=C1/C(=C/c2ccc([N+](=O)[O-])s2)Oc2cc(Cl)ccc21,-28.4% (active)
9,CS(=O)(=O)c1nccc(-c2c(-c3cccc(OCCc4ccccc4)c3)nc3sccn23)n1,104% (inactive)
10,NS(=O)(=O)c1ccc(N2N=C(c3ccccc3)CCC2=O)cc1,188% (inactive)
11,COc1cc2cc(Oc3ccc(NC(=O)c4cccc(C(F)(F)F)c4)cc3)c(C)nc2cc1OC,25.8% (inactive)
12,Cc1c(Cl)cccc1NC(=O)CCCl,100% (inactive)
13,O=C(CCCCCCC(=O)Nc1ccccc1)NO,14.4% (inactive)
14,CN1CCc2c(sc3nc4n(-c5ccc(Cl)cc5)cnn4c(=O)c23)C1,103% (inactive)
15,CCN(CC)CCNc1ccc(C)c2sc3cc(Cl)ccc3c(=O)c12,32.2% (inactive)
16,NC(CSC(c1ccccc1)(c1ccccc1)c1cccc2ccccc12)C(=O)O (stereo not given),91.9% (inactive)
17,COc1ccc(C(=O)c2ccccc2CN2C(=O)c3ccccc3C2=O)cc1,107% (inactive)
18,O=C(CCNC(=O)c1nc(-c2ccccc2)n(-c2ccc(Cl)cc2)n1)NO,93.7% (inactive)
19,CC(=O)Nc1ccc(S(=O)(=O)c2ccnc3cc(Cl)ccc23)cc1,90.1% (inactive)
20,Cc1ccc(/C=C/C(=O)C(=O)/C=C/c2ccc(C)cc2)cc1,93.8% (inactive)

row,SMILES,growth
1,COc1ccc(Cl)cc1Nc1nc(C(F)(F)F)ccc1C(=O)N/N=C/c1cc(OC)c(OC)c(OC)c1,30.6% (inactive)
2,O=[N+]([O-])c1ccc(/C(=C/c2ccccc2)[n+]2ccccc2)cc1,125% (inactive)
3,COc1ccc(NC(=O)C2CC3C=CC2C3)c([N+](=O)[O-])c1 (stereo not given),105% (inactive)
4,CN1CCc2c(sc3nc4n(-c5ccc(Cl)cc5)c(=O)[nH]n4c(=O)c23)C1,100% (inactive)
5,Cc1ccc(Cl)cc1NC(=O)CCl,96.1% (inactive)
6,O[C@@H]1CO[C@H]2[C@@H]1OC[C@@H]2O,105% (inactive)
7,Nc1nc(-c2cccnc2)nc2c1sc(=S)n2-c1ccccc1,99% (inactive)
8,O=C1C=C(Nc2cccc(Br)c2)c2ccccc2C1=O,32.6% (inactive)
9,COc1ccc(/C(C#N)=C/c2cccc(OC)c2OC)cc1,56.7% (inactive)
10,Nc1ccc(-c2cccs2)cc1NC(=O)c1ccc(CCCC(=O)Nc2ccc(C3CC3N)cc2)cc1 (stereo not given),69.3% (inactive)
11,COc1ccc2c(c1)OC(N)=C(C#N)C2c1cc(OC)c(OC)c(OC)c1 (stereo not given),-10.3% (active)
12,Nc1ccn(Cc2nnc(CCC(=O)c3nc4ccccc4[nH]3)o2)c(=O)n1,84.4% (inactive)
13,Cc1ccc(NC(=S)NNC(=S)Nc2ccc(C)cc2)cc1,60.5% (inactive)
14,CC(C)(C)c1ccc(S(=O)(=O)Oc2ccc(NC(=O)C3CCCCC3)cc2)cc1,31.7% (inactive)
15,Cc1ccc(NC(=O)N2CCCCC2)cc1[N+](=O)[O-],111% (inactive)
16,Cc1nc2n(c(=O)c1CCN1CCC(c3noc4cc(F)ccc34)CC1)CCC[C@@H]2O,99.9% (inactive)
17,IC(I)I,104% (inactive)
18,C[C@@H](O)[C@H]1C(=O)N2C(C(=O)O)=C(SC3CN[C@H](C(=O)N(C)C)C3)[C@H](C)[C@H]12 (stereo not given in full),108% (inactive)
19,CC1C(=NC(=O)c2cnccn2)C(C)C(c2ccc(Cl)cc2)NC1c1ccncc1 (stereo not given),95.8% (inactive)
20,CC(=O)COc1ccc(Cl)cc1Cl,113% (inactive)
